Bioassay records as filed in PubChem.
SW480 rerep: A quantitative high throughput screen for small molecules that induce DNA re-replication in SW480 colon adenocarcinoma cells | SW480 DNA re-replication, Hoechst DNA content imaging, 48 h | 340,000 tested, 1.8% active | Potency, µM (titrated, usually from 46.1 µM), without a hit: at the top dose re-replication activation, actives largely listed as activators; note: % of control where 0% means no effect; nearly all actives have a fitted effect of over 55% in size
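Image-based read-out: total Hoechst fluorescence of nuclei (405 nm excitation, 500-530 nm emission), with hits raising the fraction of high-intensity nuclei. SW480 colon cells incubated 48 hr with compounds at 37 C.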
KB-V1 cytotox: qHTS assay for MDR1-selective chemotherapeutics: Primary screen using the drug-selected MDR subline cells KB-V1; KB-V1 MDR cells viability, CellTiter-Glo, 72 h; Potency, µM (top dose mostly 46.1 µM), actives largely listed as cytotoxic; 400,000 tested, 3.4% active; note: % is set by controls: 0 for no effect and ±100 for the full control effect; nearly all actives have a fitted effect of over 60% in size
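In this primary screen, KB-V1 cells overexpressing P-gp are incubated with library compounds (lowest to highest concentration) for 72 h at 37 degrees C before a luminescent ATP viability read.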
MCF10A rerep: A quantitative high throughput screen for small molecules that induce DNA re-replication in MCF 10a normal breast cells. MCF 10A DNA re-replication, Hoechst nuclear intensity, 48 h. Potency, µM (doses to about 46.1 µM), inactives show top-dose activity, positive = re-replication, usual class: activators. 350,000 tested, 2.9% active. AID 624296, 2012; note: % of control where 0% means no effect; nearly all actives have a fitted effect of over 50% in size
HT1080 IDH1KD tx: qHTS for induction of synthetic lethality in tumor cells producing 2HG: qHTS for the HT-1080-IDH1KD cell line. Potency, µM (series often up to 46.1 µM), without a hit: top-dose activity, negative = toxicity, actives largely listed as cytotoxic. 360,000 tested, 2% active. HT-1080 IDH1 knockdown viability, ATP luminescence, 48 h;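 note: 0% = DMSO wells and -100% = cell-free medium wells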
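Knockdown cells (IDH1KD HT-1080) received compounds 2 h after plating at 750 cells/well and were kept 48 h at 37 °C in 5% FBS RPMI. A CellTiter-Glo luminescence read gave % activity for curve fitting.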
HT1080-NT tox: qHTS for induction of synthetic lethality in tumor cells producing 2HG: qHTS for the HT-1080-NT fibrosarcoma cell line. 360,000 tested, 1.6% active. Potency, µM (top dose mostly 46.1 µM), for inactives: top-dose activity, negative = less viability, most hits filed as cytotoxic. HT-1080-NT fibrosarcoma viability, CellTiter-Glo ATP luminescence, 48 h. AID 686970, 2013;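 note: NT is the 2HG producing partner of a matched IDH1 knockdown line; 0% = DMSO-treated cells and -100% = media-only wells without cells; nearly all actives have a fitted effect of over 55% in size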
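Viability of the 2HG-overproducing fibrosarcoma line after 48 hours of compound exposure at 37 degrees C was determined by luminescence with CellTiter-Glo, and concentration-effect curves were then fitted and categorized.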
KB-3-1 cytotox: qHTS assay for MDR1-selective chemotherapeutics: Primary screen using the parental adenocarcinoma cell KB-3-1; KB-3-1 viability, CellTiter-Glo ATP luminescence, 72 h; Potency, µM (series often up to 46.1 µM), most hits filed as cytotoxic; 400,000 tested, 1.4% active; AID 1347075, 2019; note: % is set by controls: 0 for no effect and ±100 for the full control effect; nearly all actives have a fitted effect of over 60% in size
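Cytotoxicity in the drug-sensitive parental line KB-3-1 was scored as loss of CellTiter-Glo luminescence following 72 h incubation with compound. Values come from curve fitting of normalized concentration-response data.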
An asterisk follows results filed as active. Shown are actives, neighbours in structure and some others; about 7.9% of the full set was active somewhere. Calls come from the whole dose curve; as a rule, active = well fitted curve in the direction sought with a large enough effect; inconclusive = small, poorly fitted or top-dose-only effect, or another doubt; inactive = no such curve, though single readings can be large; an effect the other way counts as inactive or inconclusive. Potency is the fitted concentration of half-maximal effect.

Results for Cc1nn(Cc2ccc(F)cc2)c(C)c1NC(=O)c1cnn2c1NC(c1cccs1)CC2C(F)(F)F (centres undefined) ?
SW480 rerep: 3%; KB-V1 cytotox: 21µM*; MCF10A rerep: 9%; HT1080 IDH1KD tx: inconclusive; HT1080-NT tox: -9%; KB-3-1 cytotox: inactive

How did O=C(CN1CCCCC1)Nc1c2c(nc3ccccc13)N(c1ccccc1)CC2 do in these assays?
SW480 rerep: inconclusive; KB-V1 cytotox: inconclusive; MCF10A rerep: inconclusive; HT1080 IDH1KD tx: 16µM*; HT1080-NT tox: 12µM*; KB-3-1 cytotox: inactive

Results for O=C(Nc1ccc(S(=O)(=O)N2CCCC2)cc1)c1ccc([N+](=O)[O-])cc1 ?
SW480 rerep: -5%; KB-V1 cytotox: inactive; MCF10A rerep: -2%; HT1080 IDH1KD tx: -5%; HT1080-NT tox: -3%; KB-3-1 cytotox: inactive

Results for Cc1cc(C)n(CC(O)Cn2c3ccccc3c3ccccc32)n1 (centres undefined) ?
SW480 rerep: 6%; KB-V1 cytotox: inactive; MCF10A rerep: inconclusive; HT1080 IDH1KD tx: inconclusive; HT1080-NT tox: -15%; KB-3-1 cytotox: inactive

How did CCOc1ccc(NC(=O)c2c(NC(=O)c3ccccc3F)sc3c2CCC3)cc1 do in these assays?
KB-V1 cytotox: inactive; KB-3-1 cytotox: inactive

What do the screens show for `Cc1cccc(-n2cnc3cc(C(=O)NCCN4CCOCC4)ccc32)c1`?
KB-V1 cytotox: inconclusive; HT1080 IDH1KD tx: 15%; HT1080-NT tox: 5%; KB-3-1 cytotox: inactive

Results for COc1ccccc1-c1cc(NC=O)c2ncc(-c3cccc(C(F)(F)F)c3)n2c1 ?
KB-V1 cytotox: inconclusive; HT1080 IDH1KD tx: -6%; HT1080-NT tox: -9%; KB-3-1 cytotox: inconclusive

How did CCC(COC(=O)Nc1cccc(C)c1)NC(=O)OCC(C)C (centres undefined) do in these assays?
SW480 rerep: -4%; KB-V1 cytotox: 3.7µM*; MCF10A rerep: 4%; HT1080 IDH1KD tx: 6%; HT1080-NT tox: 11%; KB-3-1 cytotox: inactive

Results for COC(=O)CNC(c1ccccc1)c1cc(Br)ccc1NS(=O)(=O)c1ccccc1 (centres undefined) ?
SW480 rerep: -1%; KB-V1 cytotox: inactive; MCF10A rerep: -7%; HT1080 IDH1KD tx: 18%; HT1080-NT tox: 13%; KB-3-1 cytotox: inactive

How did O=C(CSc1nnnn1-c1cccc(F)c1)NC1CCCCC1 do in these assays?
SW480 rerep: -7%; KB-V1 cytotox: 18µM*; MCF10A rerep: -3%; HT1080 IDH1KD tx: -1%; HT1080-NT tox: 0%; KB-3-1 cytotox: inactive

Results for O=C(Nc1nc2ccccc2s1)c1cnccn1 ?
SW480 rerep: 15µM*; KB-V1 cytotox: inactive; MCF10A rerep: 3.3µM*; HT1080 IDH1KD tx: inconclusive; HT1080-NT tox: 2.8µM*; KB-3-1 cytotox: inactive

How did CSc1nccc(-c2nn(-c3ccc(C)cc3)ccc2=O)n1 do in these assays?
SW480 rerep: 13µM*; KB-V1 cytotox: 2.9µM*; MCF10A rerep: 8.2µM*; HT1080 IDH1KD tx: 8.2µM*; HT1080-NT tox: inconclusive; KB-3-1 cytotox: 5.2µM*

What do the screens show for `CCOc1ccc(NCc2nnc(SCc3ccccc3Cl)n2-c2ccccc2)cc1`?
SW480 rerep: 20%; KB-V1 cytotox: 21µM*; MCF10A rerep: inconclusive; HT1080 IDH1KD tx: inconclusive; HT1080-NT tox: inconclusive; KB-3-1 cytotox: inactive

Results for Cc1cccc(NC(=O)c2ccc(NCC3CCCO3)c([N+](=O)[O-])c2)c1 (centres undefined) ?
SW480 rerep: -59%; KB-V1 cytotox: 4.1µM*; MCF10A rerep: -5%; HT1080 IDH1KD tx: 16%; HT1080-NT tox: 18%; KB-3-1 cytotox: inactive

What do the screens show for `CC(=O)Nc1ccc(-c2ccnc3c2CC(C(=O)Nc2ccc4c(c2)OCO4)O3)cc1` (centres undefined)?
KB-V1 cytotox: inconclusive; HT1080 IDH1KD tx: 15µM*; HT1080-NT tox: inconclusive; KB-3-1 cytotox: inconclusive

What do the screens show for `CSc1ccc(NC(=O)C2(C)CCN2C(=O)c2cc(C)n(C)n2)cc1` (centres undefined)?
KB-V1 cytotox: inactive; HT1080 IDH1KD tx: 8%; HT1080-NT tox: 2%; KB-3-1 cytotox: inactive

Results for Cc1cccc(CC(=O)N2CC(=O)Nc3ccc(C)cc3C2c2ccc(F)cc2)c1 (centres undefined) ?
KB-V1 cytotox: inactive; KB-3-1 cytotox: inactive

What do the screens show for `CCC(O)CC(C(=O)NNc1ccccc1)C(=O)NNc1ccccc1` (centres undefined)?
SW480 rerep: -76%; KB-V1 cytotox: inactive; MCF10A rerep: inconclusive; HT1080 IDH1KD tx: 5.8µM*; HT1080-NT tox: 2.6µM*; KB-3-1 cytotox: inconclusive

What do the screens show for `COc1cc(C(=O)OCC(=O)c2cc(C)n(C)c2C)cc(OC)c1OC`?
SW480 rerep: inconclusive; KB-V1 cytotox: 5.2µM*; MCF10A rerep: inconclusive; HT1080 IDH1KD tx: inconclusive; HT1080-NT tox: inconclusive; KB-3-1 cytotox: inconclusive

Results for O=[N+]([O-])c1ccc(N/N=C/c2cccc(O)c2)cc1 ?
SW480 rerep: inconclusive; KB-V1 cytotox: inactive; MCF10A rerep: 18µM*; HT1080 IDH1KD tx: inconclusive; HT1080-NT tox: inconclusive; KB-3-1 cytotox: inactive

What do the screens show for `Cc1cc(C)c(NS(=O)(=O)c2cc(-c3cnc(C4CC4)o3)ccc2C)c(C)c1`?
KB-V1 cytotox: inactive; KB-3-1 cytotox: inactive

What do the screens show for `Cc1cc(C(=O)COc2ccccc2C(N)=O)c(C)n1CC1CCCO1` (centres undefined)?
SW480 rerep: 0%; KB-V1 cytotox: 4.6µM*; MCF10A rerep: 12%; HT1080 IDH1KD tx: inconclusive; HT1080-NT tox: inconclusive; KB-3-1 cytotox: inactive

Results for O=C(Nc1cccc(C(F)(F)F)c1)C1CC(=O)N(Cc2ccco2)C1 (centres undefined) ?
KB-V1 cytotox: inconclusive; HT1080 IDH1KD tx: 15%; HT1080-NT tox: 14%; KB-3-1 cytotox: inactive

What do the screens show for `CCOC(=O)c1c(NC(=O)CSc2nc3c(c(=O)n(C)c(=O)n3C)n2CC)sc(C)c1C`?
SW480 rerep: -1%; KB-V1 cytotox: 9.2µM*; MCF10A rerep: 18%; HT1080 IDH1KD tx: -3%; HT1080-NT tox: 18%; KB-3-1 cytotox: inactive

What do the screens show for `O=C(Nc1ccccc1[N+](=O)[O-])c1cc(S(=O)(=O)N2CCOCC2)cs1`?
SW480 rerep: inconclusive; MCF10A rerep: 23µM*; HT1080 IDH1KD tx: -24%; HT1080-NT tox: -12%
